Compound activity (PubChem)
Vaccinia mCherry: qHTS for Stage-Specific Inhibitors of Vaccinia Orthopoxvirus: mCherry Reporter Primary qHTS | Potency, µM (top dose mostly 36.5 µM), for the others: at the highest dose activity change, negative = inhibition, hits mostly inhibitors | Vaccinia virus mCherry reporter infection, fluorescence | 310,000 tested, 0.63% active; calls by dose curve; tested in A549 cells; also: nearly all actives have a fitted effect of over 35% in size
LASV entry inh: qHTS for Inhibitors of binding or entry into cells for Lassa Virus; Lassa virus pseudotype entry inhibition, cell reporter; Potency, µM (series often up to 37.9 µM), inactives show at the top dose activity change, negative = inhibition, usual class: inhibitors; 300,000 tested, 1.2% active; calls by dose curve; tested in HEK293 cells; also: nearly all actives have a fitted effect of over 50% in size
FMDV antiviral: High Throughput Screening for Foot and Mouth Disease Virus Antivirals; FMDV antiviral cell-based qHTS; Potency, µM (top dose mostly 57.9 µM), for the others: at the top dose activity change, negative = inhibition, most hits filed as inhibitors; 410,000 tested, 1.2% active; AID 1159524, 2015; calls by dose curve; tested in HEK293T cells; also: read-out not given here; nearly all actives have a fitted effect of over 45% in size
Vaccinia Venus: qHTS for Stage-Specific Inhibitors of Vaccinia Orthopoxvirus: Venus Reporter Primary qHTS; Vaccinia virus Venus reporter expression, fluorescence; Potency, µM (series often up to 36.5 µM), inactives show at the top dose activity change, negative = inhibition, actives largely listed as inhibitors; 330,000 tested, 0.46% active; AID 720580, 2013; calls by dose curve; tested in A549 cells; also: nearly all actives have a fitted effect of over 30% in size
MARV entry inh: qHTS for inhibitors of binding or entry into cells for Marburg Virus. Marburg virus pseudotyped entry inhibition, cell reporter. Potency, µM (titrated, usually from 37.8 µM), for inactives: top-dose activity change, negative = inhibition, usual class: inhibitors. 300,000 tested, 1.8% active; calls by dose curve; tested in HEK293 cells
* = called active by the depositor; i = inactive; ? = inconclusive; / = not tested or not shown; ! = not confirmed by another sample; [ ] = remark or other dose. This is a sample that favours compounds with a hit; in the whole collection about 3.2% have one here. % is scaled to controls: 0 for no effect and ±100 for the full control effect; potency is read from the fitted curve at half-maximal effect.

SMILES | Vaccinia mCherry | LASV entry inh | FMDV antiviral | Vaccinia Venus | MARV entry inh
COc1ccc(NC(=O)c2ccco2)cc1NC(=O)c1ccco1 | -12.4% | -1.8% | -15.3% | -5.2% | ?
CC1=C(c2ccc(C)c(C)c2)S(=O)(=O)N=C1N1CCC(C(=O)NCCc2ccc(Cl)cc2)CC1 | -9.5%[7.34 µM] | / | -7.2% | -15.7%[7.34 µM] | 3.98µM*
O=C(N(CC1CCCCC1)C1=NCCCC1)C12CC3CC(CC(C3)C1)C2 | / | / | / | / | -19.3%
CCOc1ccc(C(C(=O)NCC2CCCO2)N(C(=O)c2snc(C(N)=O)c2N)c2ccccc2F)cc1 (stereo not given) | -2.9% | 7.08µM* | 25.6% | -12.4% | ?
CCCn1c2ccccc2c2cnn(CC(=O)Nc3cc(OC)c(OC)c(OC)c3)c(=O)c21 | -8.7% | 18.9%[46.1 µM] | ? | -3.1% | /
COC(=O)c1cccc(C(=O)NCc2nc(-c3cccc(NC(=O)c4ccoc4C)c3)oc2C)c1 | -26.4% | / | 22.4µM* | -23.0% | /
CN(C(=O)c1ccc2c(c1)N(Cc1ccc(F)cc1)C(=O)c1ccccc1S2(=O)=O)C1CCCCC1 | -8.2% | 3.1%[46.1 µM] | -6.5% | -8.2% | -31.2%[46.1 µM]
O=S(=O)(Nc1cc2nc3ccccc3nc2n1Cc1ccccc1)c1ccc(Cl)cc1 | i | 7.31µM*! | 11.6% | -3.7% | ?
Cc1cc(C(=O)NCc2nnc3n2CCN(Cc2ccc4c(c2)Cc2ccccc2-4)CC3)c(C)o1 | -9.5% | / | -27.6% | -6.4% | /
COc1ccc([C@H]2C[C@@H](O)[C@H](n3cc(-c4ccc(F)cc4)nn3)CN2Cc2cccs2)cc1 | / | / | / | / | 8.87µM*
O=C(C1=C(C(=O)N(C2CCCCC2)C2CCCCC2)CCCC1)N1CCCCC1 | / | / | / | / | -9.3%
O=C(CNC(=S)N(Cc1ccccc1F)C1CCCCC1)NCC1CCCO1 (stereo not given) | -28.2% | 4.47µM* | 0.3% | ? | ?
Cc1ccc(N(C)S(=O)(=O)c2cccc(C(=O)Nc3ccc(C)cn3)c2)cc1 | -26.0% | ? | 39.8µM* | -23.3% | ?
O=C(C1CCC(Cn2c(=O)c3sccc3n(Cc3cccc(F)c3)c2=O)CC1)N1CCCCC1 (stereo not given) | -27.7% | -11.3%[46.1 µM] | ? | -25.2% | /
O=C(NCc1ccccc1)N1CCOCC1 | / | / | -4.9% | / | /
COCCN1Cc2cc3cc(C)ccc3nc2SC1=Nc1cccc(OC)c1 | / | / | -13.9% | / | /
Cc1cc(C)c2ccccc2n1 | -15.1% | / | / | -12.9% | /
N#Cc1cccc(C(c2nnnn2Cc2ccccc2)N2CCCC2)c1 (stereo not given) | -2.0% | 1.8% | / | -14.9% | -0.2%
COc1ccc(C(=O)C2CCCN(Cc3cccn3-c3ccc(Cl)cn3)C2)c(OC)c1 (stereo not given) | -16.4% | ? | 20µM* | -27.9% | ?
COc1ccc2[nH]c(=O)c(CN(Cc3cccs3)S(=O)(=O)c3cccc4nsnc34)cc2c1 | / | ? | -18.2% | / | 16.4µM*!
COc1cccc(/C=N/NC(=O)c2cnccn2)c1O | 4.47µM* | / | 13.5% | -5.4% | /
Cc1cc(C(=O)COC(=O)Cc2n[nH]c(=O)c3ccccc23)c(C)n1-c1cccc(C(F)(F)F)c1 | -29.5% | ? | ? | -16.3% | 11.2µM*
CCOC(=O)N1CCC(NC(=O)C2CCCN(Cc3nc(-c4cccc(Cl)c4)oc3C)C2)CC1 (stereo not given) | ? | / | 14.1µM* | ? | /
CC(=O)c1ccc(-c2cc(F)cc3c2OC(CNC(=O)Cc2cn4ccsc4n2)C3)s1 (stereo not given) | -14.1% | / | 7.1% | 3.4% | /
COc1ccc2c(c1)CCC1C2CC[C@@]2(C)C1CC[C@@H]2NCCCCCCN1C(=O)CCC1=O (stereo not given in full) | / | 13µM* | / | / | ?
SMILES | Vaccinia mCherry | LASV entry inh | FMDV antiviral | Vaccinia Venus | MARV entry inh
c1ccc(CCNc2ccc3c(c2)Cc2ccccc2-3)nc1 | ? | ? | 28.6% | 27.2% | 1µM*
CCN(CC(=O)Nc1c(F)cccc1F)C(=O)c1cc(S(=O)(=O)N(CC)CC)ccc1N1CCCCC1 | -10.6% | ? | 30.8% | -12.7% | -11.1%[46.1 µM]
O=C(N/N=C/c1cccnc1)c1cc(-c2ccccc2)nc2ccccc12 | -11.7% | -20.4%[46.1 µM] | -10.2% | 2.6% | 3.98µM*
Cn1c2ccccc2c2ccc3c(c21)C(=O)C=CC3=O | -10.7% | 9.8% | 20µM* | 12.9% | 3.4%
Cc1oc2c(c1C(=O)N1CCC(C)CC1)C(=O)c1ccccc1C2=O | ? | -26.1% | ? | ? | ?
C=CCN=C1N[C@@H](c2ccccc2)[C@H](C(=O)OC)[C@@H](C)N1CC | / | / | / | / | -24.9%[14.2 µM]
O=C(N/N=C/c1ccc(O)cc1)c1ccc(NC(=O)c2ccccc2Br)cc1 | ? | 2.51µM* | -17.3% | ? | ?
O=c1oc(-c2ccccc2)cc(Cl)c1Cl | i | ? | 25.1µM* | -10.3% | 11.2µM*
O=C(Nc1cc(Sc2ccccn2)cc([N+](=O)[O-])c1)c1cccc(Cl)c1 | i | -9.4% | 25.1µM* | ? | ?
CSc1nc(N)nc2c1ncn2CC(=O)NCCCc1ccccc1 | i | / | -16.5% | -24.2% | /
CC(=O)N1c2ccc(S(=O)(=O)NCC3CCC(C(=O)Nc4cccc(F)c4)CC3)cc2CC1C (stereo not given) | -9.2% | ? | 20µM* | ? | /
CCN(CC)c1ccc(C(=O)NCc2nc3cccnc3n2Cc2ccc(C)cc2)cc1 | -13.3% | -13.4%[46.1 µM] | -0.1% | -7.4% | /
O=C(NC1CCCCCCC1)c1cc(COc2ccc3ncccc3c2)on1 | -24.9% | ? | 3.55µM* | -17.7% | -19.0%[46.1 µM]
Cc1onc(-c2ccccc2)c1C(=O)N/N=C/c1cc(Br)c(Br)o1 | i | ? | 25.1µM* | 0.0% | ?
Cc1cc(C)c2sc(N3CCN(C(=O)C4CC4)CC3)nc2c1 | -12.3% | 12.8%[46.1 µM] | 40.8% | -9.8% | /
COC(=O)N1CCc2cc(OC)c(OC)cc2C1Cc1ccc(OC)cc1 (stereo not given) | / | / | / | / | 15.3%[14.2 µM]
Cc1ccc(C)c(N2CCN(C(=O)CCS(=O)(=O)c3cc(Br)cc4c3N(C(=O)C3CC3)CC4)CC2)c1 | -11.6% | -16.2%[46.1 µM] | -9.9% | -9.8% | ?
NC(=O)c1nsc(C(=O)N(c2ccc3c(c2)OCCO3)C(C(=O)NCC2CCCO2)c2ccc(F)cc2)c1N (stereo not given) | -13.0% | ? | 9.9% | 2.9% | ?
O=C1c2cccc3cc([N+](=O)[O-])cc(c23)C(=O)N1CCN1CCCC1 | 0.316µM* | ? | -0.7% | ? | 3.98µM*
CCOC(=O)Cc1csc(NC(=O)COc2ccc(OC)cc2)n1 | i | / | ? | -4.0% | /
COc1ccc(-c2csc(C(NC(C)=O)c3ccccc3)n2)cn1 (stereo not given) | 7.5% | / | 7.4% | -8.0% | /
COc1ccc(C2C(C#N)=C(N)N(c3ccccc3C#N)C3=C2C(=O)CCC3)cc1CN1CCCC1 (stereo not given) | -7.6% | 0.9% | -20.1% | -2.8% | 5.8µM*
COc1cc(=O)n2c(c1C(=O)NC(C)c1ccco1)CCN(C(=O)c1cccc(C)c1C)CC2 (stereo not given) | -11.5% | / | 27.0% | -8.4% | /
Cc1cc(C)nc(/N=C(\N)Nc2ccccc2-c2ccccc2)n1 | ? | -19.7% | 17.8µM* | -29.7% | ?
CCOc1cc(C(=O)CSc2nnc(CNc3ccc(Cl)cc3)o2)ccc1NC(=O)CC | ? | ? | ? | 12.6µM* | ?
Cc1cccc(NC(=O)CSCC(=O)N(CCC(C)C)c2c(N)n(Cc3ccccc3)c(=O)[nH]c2=O)c1 | -16.3% | 10µM* | -24.2% | -7.9% | ?
CCCCn1c(CNC(=O)C23CC4CC(CC(C4)C2)C3)nnc1SCC(=O)Nc1ccc(F)cc1 | -9.9% | -0.1%[46.1 µM] | -6.7% | -23.4% | ?
Cc1cc[n+](C2CCCCC2)c2ccccc12 | -7.9% | / | / | -9.4% | /
O=C(CCc1ccc(F)c(F)c1)NC1CCCN(Cc2ccc(Cl)cc2)C1 (stereo not given) | -3.3% | -20.4%[46.1 µM] | -18.1% | -8.3% | 11.2µM*
